# From the supplement of paper PMC8728848
# Shown is part of a subset that was picked to be rich in the strongest signals.
# B1: Cohesin-hLangerin (Homo sapiens) (protein)
# chain: LDDLDAVRIKVDTVNAKPGDTVRIPVRFSGIPSKGIANCDFVYSYDPNVLEIIEIEPGDIIVDPNPDKSFDTAVYPDRKIIVFLFAEDSGTGAYAITKDGVFATIVAKVKEGAPNGLSVIKFVEVGGFANNDLVEQKTQFFDGGANVGDTTEPATPTTPVTTPTTTDDLDAASYPRFMGTISDVKTNVQLLKGRVDNISTLDSEIKKNSDGMEAAGVQIQMVNESLGYVRSQFLKLKTSVEKANAQIQILTRSWEEVSTLNAQIPELKSDLEKASALNTKIRALQGSLENMSKLLKRQNDILQVVSQGWKYFKGNFYYFSLIPKTWYSAEQFCVSRNSHLTSVTSESEQEFLYKTAGGLIYWIGLTKAGMEGDWSWVDDTPFNKVQSARFWIPGEPNNAGNNEHCGNIKAPSLQAWNDAPCDKTFLFICKRPYVPSEPHHHHHH
# Key:
# Assay in all cases: glycan array binding signal (z-score within array); higher = stronger binding
# Details in all cases: glycan notation: IUPAC condensed, linker removed
# [1] = biological target: Fuc(a1-2)Gal(b1-3)[Fuc(a1-4)]GlcNAc(b1-2)Man(a1-3)[Fuc(a1-2)Gal(b1-3)[Fuc(a1-4)]GlcNAc(b1-2)Man(a1-6)]Man(b1-4)GlcNAc(b1-4)[Fuc(a1-6)]GlcNAc(b1-4)[Fuc(a1-6)]GlcNAc
# Summary of the method: (§1)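 The Consortium for Functional Glycomics database supplied 3228 glycan arrays, of which those lacking an available protein sequence were dropped. The binding signal, a within-array Z-score, was averaged across arrays of the same protein sequence and across linkers. Negative scores can be read as non-binding.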
# [2] = biological target: Fuc(a1-2)Gal6S(b1-4)Glc
# Summary of the method: as §1
# [3] = biological target: Fuc(a1-2)[Gal(a1-3)]Gal(b1-3)GlcNAc(b1-2)Man(a1-3)[Fuc(a1-2)[Gal(a1-3)]Gal(b1-3)GlcNAc(b1-2)Man(a1-6)]Man(b1-4)GlcNAc(b1-4)[Fuc(a1-6)]GlcNAc
# Summary of the method: as §1
# [4] = biological target: Fuc(a1-2)[Gal(a1-3)]Gal(b1-3)GlcNAc(b1-6)GalNAc
# Summary of the method: as §1
# [5] = biological target: Fuc(a1-2)[Gal(a1-3)]Gal(b1-4)GlcNAc(b1-2)Man(a1-3)[Fuc(a1-2)[Gal(a1-3)]Gal(b1-4)GlcNAc(b1-2)Man(a1-6)]Man(b1-4)GlcNAc(b1-4)[Fuc(a1-6)]GlcNAc
# Summary of the method: as §1
# [6] = biological target: Fuc(a1-2)[Gal(a1-3)]Gal(b1-4)GlcNAc(b1-3)[Fuc(a1-2)[Gal(a1-3)]Gal(b1-4)GlcNAc(b1-6)]GalNAc
# Summary of the method: as §1
# [7] = biological target: Fuc(a1-2)[Gal(a1-3)]Gal(b1-4)GlcNAc(b1-6)GalNAc
# Summary of the method: as §1
# [8] = biological target: Fuc(a1-2)[Gal(a1-4)]Gal(b1-4)GlcNAc
# Summary of the method: as §1
# [9] = biological target: Fuc(a1-2)[GalNAc(a1-3)]Gal(b1-3)GalNAc(a1-3)[Fuc(a1-2)]Gal(b1-4)GlcNAc
# Summary of the method: as §1
# [10] = biological target: Fuc(a1-2)[GalNAc(a1-3)]Gal(b1-3)GlcNAc(b1-2)Man(a1-3)[Fuc(a1-2)[GalNAc(a1-3)]Gal(b1-3)GlcNAc(b1-2)Man(a1-6)]Man(b1-4)GlcNAc(b1-4)[Fuc(a1-6)]GlcNAc
# Summary of the method: as §1
# [11] = biological target: Fuc(a1-3)[Gal(b1-4)]GlcNAc(b1-3)Gal(b1-4)[Fuc(a1-3)]GlcNAc
# Summary of the method: as §1
# [12] = biological target: Fuc(a1-3)[Gal(b1-4)]GlcNAc(b1-3)Gal(b1-4)[Fuc(a1-3)]GlcNAc(b1-3)Gal(b1-4)[Fuc(a1-3)]GlcNAc
# Summary of the method: as §1
# [13] = biological target: Gal(b1-3)GalNAc(a1-3)[Fuc(a1-2)]Gal(b1-4)Glc
# Summary of the method: as §1
# [14] = biological target: Gal(b1-3)GlcNAc(b1-2)Man(a1-3)[Gal(b1-3)GlcNAc(b1-2)Man(a1-6)]Man(b1-4)GlcNAc(b1-4)[Fuc(a1-6)]GlcNAc
# Summary of the method: as §1
# [15] = biological target: Gal(b1-3)GlcNAc(b1-2)Man(a1-3)[GlcNAc(b1-4)][Gal(b1-3)GlcNAc(b1-2)Man(a1-6)]Man(b1-4)GlcNAc(b1-4)GlcNAc
# Summary of the method: as §1
# [16] = biological target: Gal(b1-3)GlcNAc(b1-2)[Gal(b1-3)GlcNAc(b1-6)]Man(a1-6)[Gal(b1-3)GlcNAc(b1-2)Man(a1-3)]Man(b1-4)GlcNAc(b1-4)GlcNAc
# Summary of the method: as §1
# [17] = biological target: Gal(b1-3)GlcNAc(b1-3)Gal(b1-4)GlcNAc(b1-3)Gal(b1-4)GlcNAc(b1-2)[Gal(b1-3)GlcNAc(b1-3)Gal(b1-4)GlcNAc(b1-3)Gal(b1-4)GlcNAc(b1-6)]Man(a1-6)[Gal(b1-3)GlcNAc(b1-3)Gal(b1-4)GlcNAc(b1-3)Gal(b1-4)GlcNAc(b1-2)Man(a1-3)]Man(b1-4)GlcNAc(b1-4)[Fuc(a1-6)]GlcNAc
# Summary of the method: as §1
# [18] = biological target: Gal(b1-4)Glc
# Summary of the method: as §1
# [19] = biological target: Gal(b1-4)GlcNAc(b1-2)Man(a1-3)Man(b1-4)GlcNAc(b1-4)GlcNAc
# Summary of the method: as §1
# [20] = biological target: Gal(b1-4)GlcNAc(b1-2)Man(a1-3)[Gal(b1-4)GlcNAc(b1-2)Man(a1-6)][GlcNAc(b1-4)]Man(b1-4)GlcNAc(b1-4)[Fuc(a1-6)]GlcNAc
# Summary of the method: as §1
# [21] = biological target: Gal(b1-4)GlcNAc(b1-3)Gal(b1-3)GlcNAc
# Summary of the method: as §1
# [22] = biological target: Gal(b1-4)GlcNAc(b1-3)Gal(b1-4)GlcNAc(b1-2)[Gal(b1-4)GlcNAc(b1-3)Gal(b1-4)GlcNAc(b1-6)]Man(a1-6)[Gal(b1-4)GlcNAc(b1-3)Gal(b1-4)GlcNAc(b1-2)Man(a1-3)]Man(b1-4)GlcNAc(b1-4)GlcNAc
# Summary of the method: as §1
# [23] = biological target: Gal(b1-4)GlcNAc(b1-3)Gal(b1-4)GlcNAc(b1-3)Gal(b1-4)GlcNAc(b1-3)Gal(b1-4)GlcNAc(b1-3)Gal(b1-4)GlcNAc(b1-2)[Gal(b1-4)GlcNAc(b1-3)Gal(b1-4)GlcNAc(b1-3)Gal(b1-4)GlcNAc(b1-3)Gal(b1-4)GlcNAc(b1-3)Gal(b1-4)GlcNAc(b1-6)]Man(a1-6)[Gal(b1-4)GlcNAc(b1-3)Gal(b1-4)GlcNAc(b1-3)Gal(b1-4)GlcNAc(b1-3)Gal(b1-4)GlcNAc(b1-3)Gal(b1-4)GlcNAc(b1-2)Man(a1-3)]Man(b1-4)GlcNAc(b1-4)[Fuc(a1-6)]GlcNAc
# Summary of the method: as §1
# [24] = biological target: Gal(b1-4)GlcNAc(b1-3)GalNAc
# Summary of the method: as §1
# [25] = biological target: Gal3S4S(b1-4)GlcNAc
# Summary of the method: as §1
# [26] = biological target: Gal6S(b1-3)GlcNAc6S
# Summary of the method: as §1
# [27] = biological target: Gal6S(b1-4)Glc6S
# Summary of the method: as §1
# [28] = biological target: Gal6S(b1-4)GlcNAc
# Summary of the method: as §1
# [29] = biological target: Gal6S(b1-4)GlcNAc6S
# Summary of the method: as §1
# [30] = biological target: GlcNAc(a1-4)Gal(b1-4)GalNAc
# Summary of the method: as §1
# [31] = biological target: GlcNAc(b1-2)[GlcNAc(b1-4)]Man(a1-3)[GlcNAc(b1-4)][GlcNAc(b1-2)[GlcNAc(b1-6)]Man(a1-6)]Man(b1-4)GlcNAc(b1-4)[Fuc(a1-6)]GlcNAc
# Summary of the method: as §1
# [32] = biological target: GlcNAc(b1-3)Gal(b1-4)GlcNAc(b1-2)Man(a1-3)[GlcNAc(b1-3)Gal(b1-4)GlcNAc(b1-2)Man(a1-6)]Man(b1-4)GlcNAc(b1-4)GlcNAc
# Summary of the method: as §1
# [33] = biological target: GlcNAc(b1-3)Gal(b1-4)GlcNAc(b1-3)Gal(b1-4)GlcNAc(b1-2)[GlcNAc(b1-3)Gal(b1-4)GlcNAc(b1-3)Gal(b1-4)GlcNAc(b1-6)]Man(a1-6)[GlcNAc(b1-3)Gal(b1-4)GlcNAc(b1-3)Gal(b1-4)GlcNAc(b1-2)Man(a1-3)]Man(b1-4)GlcNAc(b1-4)[Fuc(a1-6)]GlcNAc
# Summary of the method: as §1
# [34] = biological target: Man(a1-2)Man(a1-2)Man(a1-6)[Man(a1-3)]Man
# Summary of the method: as §1
# [35] = biological target: Man(a1-2)Man(a1-3)[Man(a1-2)Man(a1-6)]Man(a1-6)[Man(a1-2)Man(a1-2)Man(a1-3)]Man
# Summary of the method: as §1
# [36] = biological target: Man(a1-2)Man(a1-3)[Man(a1-6)]Man(a1-6)[Man(a1-2)Man(a1-3)]Man(b1-4)GlcNAc(b1-4)GlcNAc
# Summary of the method: as §1
# [37] = biological target: Man(a1-2)Man(a1-6)[Man(a1-3)]Man(a1-6)[Man(a1-2)Man(a1-2)Man(a1-3)]Man(b1-4)GlcNAc(b1-4)GlcNAc
# Summary of the method: as §1
# [38] = biological target: Neu5Ac(a2-3)Gal
# Summary of the method: as §1
# [39] = biological target: Neu5Ac(a2-3)Gal(b1-3)GlcNAc(b1-3)GalNAc
# Summary of the method: as §1
# [40] = biological target: Neu5Ac(a2-3)Gal(b1-3)[Fuc(a1-4)]GlcNAc(b1-3)Gal(b1-4)[Fuc(a1-3)]GlcNAc
# Summary of the method: as §1
# [41] = biological target: Neu5Ac(a2-3)Gal(b1-4)GlcNAc(b1-2)[Neu5Ac(a2-3)Gal(b1-4)GlcNAc(b1-6)]Man(a1-6)[Neu5Ac(a2-3)Gal(b1-4)GlcNAc(b1-2)Man(a1-3)][GlcNAc(b1-4)]Man(b1-4)GlcNAc(b1-4)GlcNAc
# Summary of the method: as §1
# [42] = biological target: Neu5Ac(a2-3)Gal(b1-4)[Fuc(a1-3)]GlcNAc(b1-3)GalNAc
# Summary of the method: as §1
# [43] = biological target: Neu5Ac(a2-8)Neu5Ac(a2-3)Gal(b1-3)GalNAc(b1-4)[Neu5Ac(a2-3)]Gal(b1-4)Glc
# Summary of the method: as §1
# [44] = biological target: Neu5Ac(b2-6)Gal(b1-4)GlcNAc
# Summary of the method: as §1
# [45] = biological target: Neu5Gc(a2-8)Neu5Ac(a2-3)Gal(b1-4)GlcNAc
# Summary of the method: as §1
# [46] = biological target: Neu5Gc(a2-8)Neu5Gc(a2-6)Gal(b1-4)GlcNAc
# Summary of the method: as §1
binder,measurement,setting,value
B1,glycan array binding signal (z-score),[1],0.805
same,glycan array binding signal (z-score),[2],-0.399
same,glycan array binding signal (z-score),[3],3.97
same,glycan array binding signal (z-score),[4],-0.238
same,glycan array binding signal (z-score),[5],3.4
same,glycan array binding signal (z-score),[6],1.3
same,glycan array binding signal (z-score),[7],-0.388
same,glycan array binding signal (z-score),[8],-0.301
same,glycan array binding signal (z-score),[9],-0.411
same,glycan array binding signal (z-score),[10],2.27
same,glycan array binding signal (z-score),[11],-0.026
same,glycan array binding signal (z-score),[12],-0.424
same,glycan array binding signal (z-score),[13],-0.311
same,glycan array binding signal (z-score),[14],0.003
same,glycan array binding signal (z-score),[15],4.37
same,glycan array binding signal (z-score),[16],4.81
same,glycan array binding signal (z-score),[17],5.37
same,glycan array binding signal (z-score),[18],-0.309
same,glycan array binding signal (z-score),[19],-0.352
same,glycan array binding signal (z-score),[20],-0.449
same,glycan array binding signal (z-score),[21],-0.419
same,glycan array binding signal (z-score),[22],3.41
same,glycan array binding signal (z-score),[23],0.332
same,glycan array binding signal (z-score),[24],-0.438
same,glycan array binding signal (z-score),[25],-0.417
same,glycan array binding signal (z-score),[26],5.12
same,glycan array binding signal (z-score),[27],4
same,glycan array binding signal (z-score),[28],3.76
same,glycan array binding signal (z-score),[29],4.85
same,glycan array binding signal (z-score),[30],-0.401
same,glycan array binding signal (z-score),[31],-0.2
same,glycan array binding signal (z-score),[32],-0.336
same,glycan array binding signal (z-score),[33],4.94
same,glycan array binding signal (z-score),[34],5.38
same,glycan array binding signal (z-score),[35],6.69
same,glycan array binding signal (z-score),[36],-0.429
same,glycan array binding signal (z-score),[37],6.34
same,glycan array binding signal (z-score),[38],-0.391
same,glycan array binding signal (z-score),[39],-0.31
same,glycan array binding signal (z-score),[40],3.62
same,glycan array binding signal (z-score),[41],-0.447
same,glycan array binding signal (z-score),[42],0.356
same,glycan array binding signal (z-score),[43],-0.417
same,glycan array binding signal (z-score),[44],-0.412
same,glycan array binding signal (z-score),[45],-0.431
same,glycan array binding signal (z-score),[46],-0.412
